# CHX counter: Cycloheximide Counterscreen for Small Molecule Inhibitors of Shiga Toxin; max response, %; 300,000 compounds, 12% hits; AID 2314, 2010; cell reporter, cycloheximide protein synthesis inhibition counterscreen; in the data active = max response mostly above about 13%, no sharp cut-off; inactive = mostly below about 14%; note: read at 38.3 µM for the half of the compounds with a filed dose; 0% is about no effect
# RE007 growth inh: qHTS Assay for Inhibitors of the HIV-1 protein Vpr; 360,000 compounds, 0.21% hits; Potency, µM (titrated, usually from 92.2 µM), for inactives: at the highest dose activity change, negative = less growth, actives largely listed as inhibitors; S. pombe RE007 Vpr strain, BacTiter-Glo ATP luminescence, 24 h; active = well fitted falling curve with a large enough effect; inconclusive = small, poorly fitted or top-dose-only effect; inactive = no such curve, though single readings can be large or run the other way; note: potency is the fitted concentration of half-maximal effect; % is set by controls: 0 for no effect and ±100 for the full control effect; nearly all actives have a fitted effect of over 50% in size
#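 Fission yeast RE007 carrying one integrated HIV-1 vpr copy, seeded at OD 0.01 in PMG+AL medium with 23 nL pinned compound. Grown 24 h at 30 degrees; viability read by BacTiter-Glo luminescence after 5 min.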
# LmPK inhibitor: qHTS Assay for Inhibitors of Leishmania Mexicana Pyruvate Kinase (LmPK) | Q27686 | Potency, µM (doses to about 57.5 µM), for inactives: at the highest dose activity change, negative = inhibition, usual class: inhibitors | purified LmPK, Kinase-Glo ATP luminescence, 1 h | 290,000 compounds, 0.37% hits; note: potency is the fitted concentration of half-maximal effect; % is set by controls: 0 for no effect and ±100 for the full control effect
# Target sequence (Q27686 whole entry, looked up): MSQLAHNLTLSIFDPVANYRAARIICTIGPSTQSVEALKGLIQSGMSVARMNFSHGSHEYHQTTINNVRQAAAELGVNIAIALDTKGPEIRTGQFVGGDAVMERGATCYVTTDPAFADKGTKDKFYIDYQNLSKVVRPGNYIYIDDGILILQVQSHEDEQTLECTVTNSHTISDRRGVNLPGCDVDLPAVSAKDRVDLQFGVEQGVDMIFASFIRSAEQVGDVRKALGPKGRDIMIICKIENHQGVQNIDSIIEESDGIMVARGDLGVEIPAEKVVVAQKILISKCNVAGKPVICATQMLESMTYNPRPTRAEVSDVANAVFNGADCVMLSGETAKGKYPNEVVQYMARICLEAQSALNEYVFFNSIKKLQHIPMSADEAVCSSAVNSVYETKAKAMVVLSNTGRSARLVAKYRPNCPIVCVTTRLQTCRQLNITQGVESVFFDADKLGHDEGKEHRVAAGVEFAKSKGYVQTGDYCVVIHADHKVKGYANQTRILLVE
#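 ATP generated from ADP (0.1 mM) and PEP (0.5 mM) by 0.1 nM LmPK over 1 h at room temperature (pH 7.2 imidazole buffer) was detected by coupled luciferase luminescence. Values were normalized to uninhibited and no-enzyme wells.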
# TbPYK inhibitor: qHTS of Trypanosoma Brucei Inhibitors; pyruvate kinase (Trypanosoma brucei), Q57TT1; TbPYK enzyme, Kinase-Glo Plus ATP luminescence, 45 min; Potency, µM (series often up to 76.8 µM), for inactives: at the top dose activity, negative = inhibition, hits mostly inhibitors; 410,000 compounds, 0.12% hits; note: potency is the fitted concentration of half-maximal effect; % is set by controls: 0 for no effect and ±100 for the full control effect; nearly all actives have a fitted effect of over 50% in size
#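 ADP (130 uM final) triggers the TbPYK reaction after compound addition; incubation is 45 min at room temperature. Kinase-Glo Plus is then added and luminescence imaged. Normalized data are fitted to concentration-effect curves.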
# Shiga inhibitor: A qHTS for Small Molecule Inhibitors of Shiga Toxin; Vero cells, Shiga toxin protein synthesis inhibition reporter; inhibition, % at 38.7 µM; 290,000 compounds, 9.2% hits; AID 2315, 2010; in the data active = inhibition mostly above about 28%, no sharp cut-off; inactive = mostly below about 43%; note: 0% is about no effect
# Giardia FBPA inh: qHTS Assay for Inhibitors of Fructose-1,6-bisphosphate Aldolase from Giardia Lamblia; A8B2U2; purified Giardia FBPA; Potency, µM (highest dose often 59.6 µM), without a hit: at the top dose activity, negative = inhibition, most hits filed as inhibitors; 290,000 compounds, 0.71% hits; AID 2451, 2010; note: potency is the fitted concentration of half-maximal effect; % is set by controls: 0 for no effect and ±100 for the full control effect; nearly all actives have a fitted effect of over 55% in size
#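 40 nM FBPA preincubated 10 min at RT with compound (up to 57.5 uM final), then substrate plus GAPDH/TPI/NAD/arsenate coupling and diaphorase/resazurin added. Fluorescence read after 20 min at RT, 525/598 nm.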
# * = called active by the depositor; ? = inconclusive; / = no result shown; [ ] = remark or other dose. Many of the other results were omitted from the sample, so hits are more common in it than they were. Unless noted, calls come from the whole dose curve; as a rule, active = well fitted curve in the direction sought with a large enough effect; inconclusive = small, poorly fitted or top-dose-only effect, or another doubt; inactive = no such curve, though single readings can be large; an effect the other way counts as inactive or inconclusive.
SMILES,CHX counter,RE007 growth inh,LmPK inhibitor,TbPYK inhibitor,Shiga inhibitor,Giardia FBPA inh
Cc1ccc(Nc2nc(C3CC3)cs2)cc1,33*,/,-7%,/,52*,2%
Cc1nn(Cc2ccccc2)c(C)c1CNC(=O)[C@H](C)N=C1NS(=O)(=O)c2ccccc21,/,5%,/,3%,/,/
CC(C)/C(=N/Nc1ccccc1[N+](=O)[O-])c1ccccc1,27*,10%,-4%,2%,48*,4%
COc1ccccc1Nc1ncc2c(n1)CCN(CC(C)C)C2,/,/,/,2%,/,/
Cc1cccc(C)c1NC(=S)NC(=O)c1cccc(Cl)c1,/,-16%[18.4 µM],/,0%,/,/
CCOC(=O)c1sc(NC(=O)CN2CC(C)OC(C)C2)nc1C (centres undefined),-2,-8%,2%,-14%,-5,-24%
O=C(c1cc(-c2cccc(Cl)c2)on1)N1CCCCC1,/,/,/,-4%,/,/
O=C(NCCc1ccccc1)c1cnc2sc(N3CCCCCC3)nn2c1=O,/,/,/,-6%,/,/
CC1CCC(C(C)C)C(=O)/C1=C/c1ccc(N)cc1 (centres undefined),35*,-5%,-3%,-25%,92*,-10%
COc1cc(C)ccc1OCCCOc1c(Cl)cccc1Cl,18*,-2%,-2%,-7%,60,0%
Cc1ccc(NC(=S)N2CCCCCC2)c(C)c1,18*,-3%,-4%,6%,25,-18%
CCC(=O)Nc1nc2ccc3nc(C)sc3c2s1,55*,-1%,0%,-6%,62*,1%
COc1ccc(-n2c(=O)c3c(c4cc(OC)ccc4n3C)n(CC(=O)N3CCCC3)c2=O)cc1,/,/,/,5%,/,/
COc1ccc(OC)c(-c2cc(C(=O)N3CCCc4ccccc43)no2)c1,10,13%,5%,1%,4,-10%
CC(CCC(=O)Nc1nncs1)C(=O)O (centres undefined),-4,10%,1%,-1%,5,0%
Cn1cc(Cl)c(C(=O)N/N=C/c2ccc(OS(=O)(=O)c3ccccc3)cc2)n1,21,10%,4%,3%,-13,1%
CCCN1C(=O)c2ccc(C(=O)Nc3cc(C)ccc3O)cc2C1=O,56*,?,-6%,-25%,139*,6%
C=CCN1C(=O)/C(=C/c2ccc(OC)cc2)S/C1=N/c1nccs1,-3,3%,0%,-1%,-5,3%
CNc1nnc(-c2ccc(OC)cc2)s1,33*,7%,-28%,-3%,78*,2%
CO[C@@H]1COC(=O)[C@H]2CCCN2C(=O)[C@@H](C)COC(=O)CCC[C@H]1C,/,/,/,/,/,6%[12.9 µM]
O=C(CNC(=O)c1ccc(-c2ccccc2)cc1)OCc1ccc(Br)cc1,39*,-13%,0%,-6%,68*,-4%
CCC(C)(C)NC(=O)Cc1ccc(Cl)cc1,25*,8%,4%,-9%,28,-3%
CCc1cc(=S)n2c([nH]c3ccccc32)c1C#N,9,-6%,-9%,?,52*,3%
CCOc1ccc(-n2c(-c3ccco3)n[nH]c2=S)cc1,-4,4%,?,?,-15,-2%
N=C1SCC(=O)N1c1ncc(Cc2ccc(F)cc2)s1,-2,28µM*,0%,-1%,-5,-23%
COc1ccc(-c2nc3c4ccccc4ccn3c2Cc2ccccc2)cc1OC,/,-23%,/,1%,/,/
CN1/C(=C\C=Nc2ccccc2)C(C)(C)c2ccccc21,-2,-8%,-19%,-3%,-16,-28%
O=C(/C=C/c1cccc([N+](=O)[O-])c1)OCC(=O)N1CCCCC1,/,1%,/,-7%,/,/
O=C(Nc1ccc(F)cc1)NC1CCCCCCC1,61*,19%,-4%,2%,108*,-6%

# Assay outcomes (PubChem BioAssay)
